GPT2 inh – Primary qHTS assay for inhibitors of Glutamate pyruvate transaminase 2 (GPT2). Recombinant GPT2, coupled pyruvate oxidase/HRP Amplex Red fluorescence. Potency, µM (series often up to 57.7 µM), inactives show top-dose activity change, negative = inhibition, most hits filed as inhibitors. 100,000 compounds, 0.25% hits. AID 1671188, 2021; note: potency is the fitted concentration of half-maximal effect; % is set by controls: 0 for no effect and ±100 for the full control effect; nearly all actives have a fitted effect of over 60% in size
Target sequence (Q8TD30 whole entry, looked up): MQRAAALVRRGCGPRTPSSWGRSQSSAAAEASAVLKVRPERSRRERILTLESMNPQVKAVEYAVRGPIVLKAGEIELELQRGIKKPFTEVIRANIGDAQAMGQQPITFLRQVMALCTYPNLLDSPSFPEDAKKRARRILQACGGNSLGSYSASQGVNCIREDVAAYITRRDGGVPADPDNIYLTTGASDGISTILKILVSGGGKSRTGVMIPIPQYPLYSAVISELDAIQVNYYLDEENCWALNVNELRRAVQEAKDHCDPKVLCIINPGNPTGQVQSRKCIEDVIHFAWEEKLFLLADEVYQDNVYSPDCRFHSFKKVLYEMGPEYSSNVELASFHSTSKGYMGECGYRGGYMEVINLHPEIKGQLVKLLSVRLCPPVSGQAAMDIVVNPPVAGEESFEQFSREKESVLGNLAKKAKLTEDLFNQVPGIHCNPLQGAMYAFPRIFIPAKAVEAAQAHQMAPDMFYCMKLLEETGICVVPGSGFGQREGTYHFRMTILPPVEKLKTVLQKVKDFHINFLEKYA
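GPT2 10ng/uL, a-KG 250uM, L-Ala 2mM, HEPES pH7.5 + 0.0001% Tween; 30 min RT. Then Amplex mix (PO/HRP/ThPP), 30 min RT dark, fluorescence. AOA 50uM used as positive control.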
GPT2 conf – Confirmatory qHTS assay for inhibitors of Glutamate pyruvate transaminase 2 (GPT2) | shares compounds with GPT2 inh | GPT2 enzyme, coupled Amplex Red pyruvate fluorescence | AID 1671187, 2021 | 95 compounds, 90% hits | Potency, µM, actives largely listed as inhibitors
Numbers without * were called inactive; i = inactive; u = inconclusive; x = no result shown; ! = repeats disagree; [ ] = remark or other dose. The sample as a whole holds a higher share of hits than the screen did. Calls come from the whole dose curve; as a rule, active = well fitted inhibition curve with a large enough effect; inconclusive = small, poorly fitted or top-dose-only effect; inactive = flat fitted curve, though single readings scatter.

SMILES | GPT2 inh | others
COc1cccc(-c2cn3c(n2)N(C(=O)c2ccco2)CCC3)c1 | -14.3%
O=C(Cc1ccc(Cl)cc1)NC1CCN(c2nccc(Nc3ccccc3Cl)n2)CC1 | 3.0%
c1ccc2c(CCNc3ccc(Nc4ccncc4)cc3)c[nH]c2c1 | 14.1µM*! | GPT2 conf=4.85*
O=C(CCC[C@H]1NC[C@@H]2C[C@H]1CN(Cc1ccccc1)C2)Nc1ccc(N2CCOCC2)cc1 | 7.08µM* | GPT2 conf=4.85*
CC(C)CN1CCN(C2CCOC3(CCN(C(=O)Cc4cccc(F)c4)CC3)C2)CC1 (stereo not given) | -5.5%
COc1ccc(N2CC3(C2)CN(c2ccccc2)C(=O)O3)cc1OC | u | GPT2 conf=u
CN(C)c1cccc(C(=O)N2CCNc3cnc(Nc4ccc(N5CCOCC5)cc4)nc3C2)c1 | 2µM* | GPT2 conf=1.93*
COc1ccc(Nc2cc(C(=O)NCc3cccnc3)c3c(c2)ncn3C)cc1 | x | GPT2 conf=3.14*
COc1ccccc1Nc1ncc2c(n1)CN(C(=O)c1cccc(N(C)C)c1)CCN2 | i
O=C1CCCCC(C(=O)NCCc2c[nH]c3ccccc23)N1 (stereo not given) | 0.6%
COc1ccccc1N1CC2(C1)CN(c1ccccc1)C(=O)O2 | -14.5%[88.5 µM]
COc1ccc(OC)c(CN2CCNc3cnc(Nc4cccnc4)cc3C2)c1 | u | GPT2 conf=5.59*
COc1ccc(CN2CCNc3cc(Nc4ccccc4)ncc3C2)cn1 | -0.1%[88.5 µM]
CN1CCCN(Cc2ccc3c(c2)OCO3)c2ccccc21 | u | GPT2 conf=3.06*
COc1ccc(OC)c(CN2CCNc3cnc(OCc4cccnc4)cc3C2)c1 | i
O=C(c1ccoc1)N1CCCN(Cc2ccc3c(c2)OCO3)c2ccccc21 | -9.4%
O=C(NCCc1ccc(F)cc1)C1CCCN(Cc2cccc(-c3ccc(F)cc3F)c2)C1 (stereo not given) | -8.5%
O=C(NCc1cccs1)C1CCCCN1Cc1ccc(-c2cccs2)cc1 (stereo not given) | -3.2%
c1cncc(-c2ccnc(NCCCN3CCCc4ccccc43)n2)c1 | u | GPT2 conf=2.17*
COc1cccc(N2CC3(COCCN(C(=O)c4ccc(OC)c(OC)c4)C3)C2)c1 | i
Cc1ccc(OCc2nc(C3CCCCN3C(=O)C3CC3)no2)cc1 (stereo not given) | -8.6%
O=C(NCc1cccs1)C1CCCN1c1nccc(Nc2ccccc2F)n1 (stereo not given) | -3.6%
CCOc1cc(N2CCC(O)CC2)ccc1Nc1ncc2c(n1)N(C)c1ccccc1C(=O)N2C | 12.2µM* | GPT2 conf=3.06*
COc1ccc(CCNC(=O)c2cn3cc(-c4cccc(C(F)(F)F)c4)sc3n2)cc1 | 1.8%
CSc1ccc(-c2cccc(C(=O)NCC(=O)NC(C)C)c2)cc1 | i
SMILES | GPT2 inh | others
CCc1nc2c(c(-c3ccc(O)cc3)n1)CN(C(=O)C1CCCC1)CC2 | i
c1ccc2c(c1)CCCN2CCCNc1ncncn1 | -3.7%[11.5 µM]
COc1cc(C(=O)N2CCC(N3CCN(C)CC3)CC2)ccc1Nc1ncc2c(n1)N(C)c1ccccc1C(=O)N2C | -5.3%
Oc1ccc(-c2nc(C3CC3)nc3c2CCN(Cc2ccsc2)CC3)cc1 | i
COCCCNC(=O)c1cn2cc(-c3cccc(OC)c3)sc2n1 | -5.5%[88.5 µM]
Cc1ccc(NC(=O)CCn2ccn3nc4c(c3c2=O)CCCC4)c(F)c1 | -4.1%
COc1ccc(Nc2ccnc(N3CCN(C(=O)NC(C)C)CC3)n2)cc1 | i
O=C(c1ccccc1)N1CCNc2cnc(Nc3cccc(F)c3)nc2C1 | -7.3%[88.5 µM]
CN(C)c1cccc(Nc2cc3c(cn2)CN(Cc2ccccc2)CCN3)c1 | -15.7%[88.5 µM]
COCCNC(=O)c1nc(-c2ccc(Cl)cc2)c2ccccn12 | i
O=C(c1cc(-c2cc(Cl)cc(Cl)c2)c2cccn2n1)N1CCOCC1 | i
Cc1ccc(-c2cc(C(=O)NCc3cccnc3)c3c(c2)ncn3C)cn1 | i
c1cncc(-c2ccnc(NCCCn3nccc3C3CC3)n2)c1 | i
CCNC(=O)N1CCOc2ccc(CN3CCOCC3)cc2C1 | i
CCC1C(=O)N(C)c2cnc(Nc3ccc(C(=O)NC4CCN(C)CC4)cc3OC)nc2N1C1CCCC1 (stereo not given) | i
COc1cccc(CN2CCNc3cnc(OCc4cccnc4)cc3C2)c1 | 2.7%[88.5 µM]
O=C(C1CC1)N1CCN(Cc2ccccc2-c2ccccc2F)CC1 | 0.4%
COc1ccccc1CN1CCNc2cnc(Nc3ccccc3)cc2C1 | u | GPT2 conf=4.44*
COc1ccc(OC)c(CN2CCNc3cc(Nc4ccccc4)ncc3C2)c1 | i
COc1cccc(-c2ccc(C(=O)N3CCC(NC(=O)C(C)(C)C)CC3)cc2)c1 | -5.1%
COc1ccc(-c2nc3ncccc3[nH]2)cc1 | -0.4%[88.5 µM]
Cc1ccc(NC(=O)CCNc2c(C)nc3cnccn23)c(F)c1 | u | GPT2 conf=6.85*
Cn1cnc2cc(-c3ccc(CO)cc3)cc(C(=O)NCc3cccnc3)c21 | -23.0%[88.5 µM]
Cn1cc(CN2CCNc3cnc(Nc4ccccc4)cc3C2)cn1 | x | GPT2 conf=2.8*
O=C(CCC[C@H]1NC[C@@H]2C[C@H]1CN(Cc1ccccc1)C2)NC1CCN(Cc2ccccc2)CC1 | i
SMILES | GPT2 inh | others
COc1cccc(CN2CCNc3cc(Nc4cccnc4)ncc3C2)c1 | i
COc1cccc(CN2CCNc3cnc(Nc4ccccc4)cc3C2)c1 | u | GPT2 conf=4.98*
COc1ccccc1-c1nc2cnccn2c1NCCC(=O)N1CCc2ccccc21 | -27.7%
O=C(NCc1ccccc1F)c1cn2cc(-c3cccc(C(F)(F)F)c3)sc2n1 | 0.3%
O=C(NCC(F)(F)F)C1CCN(c2nccc(Nc3ccccc3Cl)n2)CC1 | i
c1ccc(CN2CCNc3cc(Nc4ccc(N5CCOCC5)cc4)ncc3C2)cc1 | u | GPT2 conf=4.44*
Cn1cccc1C(=O)N1CCC(c2nc(-c3cccn3C)no2)CC1 | -6.1%
COc1ccccc1CN1CCNc2cnc(-c3ccccc3)cc2C1 | -2.9%[88.5 µM]
Cc1ccc(CNC(=O)N2CCc3nc(-c4ccccc4)[nH]c3C2)cc1 | -4.7%
O=C(C1CCN(c2nccc(Nc3ccccc3Cl)n2)CC1)N1CCCCC1 | -6.5%
O=C(O)CCCc1c[nH]c2ccccc12 | i
Fc1ccccc1CN1CCNc2cc(Nc3ccccc3)ncc2C1 | -11.5%[88.5 µM]
Cc1ccc(Nc2ccnc(N3CCC(C(=O)N4CCN(c5ncccn5)CC4)CC3)n2)cc1 | i
Cn1c([C@H]2CCN(Cc3ccc4c(c3)OCO4)C2)nc2ccccc21 | -23.5%[88.5 µM]
COc1cccc(-c2nn(-c3ccccc3)c(OC(C)=O)c2-c2ccc(NC(=O)c3ccco3)cc2)c1 | u | GPT2 conf=7.69*
Cc1ccc(Nc2ccnc(N3CCCC(C(=O)NCCc4ccccc4)C3)n2)cc1 (stereo not given) | i
c1ccc(CN2CCNc3cnc(-c4ccc(N5CCOCC5)cc4)cc3C2)cc1 | 1.2%[88.5 µM]
COCCNC(=O)C1CCN(c2nccc(Nc3ccccc3OC)n2)CC1 | i
Fc1cccc(CN2CCNc3cc(Nc4ccccc4)ncc3C2)c1 | i
O=C(NC1CCCCC1)c1ccc2nnc(-c3ccc(OC(F)(F)F)cc3)n2c1 | i
CNC(=O)c1cn2cc(-c3ccccc3)sc2n1 | -4.9%
O=C(NCCc1ccc(Cl)cc1)C1CCCN(c2nccc(Nc3ccccc3F)n2)C1 (stereo not given) | i
O=C(CCC[C@H]1NC[C@@H]2CC1CN(Cc1ccccc1)C2)NCCCN1CCOCC1 | i
COc1cccc(C(=O)Nc2cc(-c3ccncc3)nn2-c2ccccc2)c1 | 2.8%

Assay outcomes as filed in PubChem BioAssay.
